Data taken from the supplement of paper PMC7411054.
Where a name gives a salt, the structure may show the parent alone.

How the values were obtained:
Conditions in all cases: treatment time: 24 h
A549-ACTB-RAB5A [1] = test: lowest phenotypically active concentration; higher = less potent
Summary of the method: (§1)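 Four wells per concentration (0.3, 1, 3 or 9 µM) were treated for 24 h in each of fifteen gene-edited reporter lines from A549, HepG2 and WPMY1 cells, then imaged live. After normalising live-cell features to solvent control wells, deviation was defined as ≥3 of 4 wells lying past the 95th percentile of control Euclidean distances. Reproducibility was defined as a median replicate Pearson correlation above the 95th percentile of non-replicates. Both had to hold for phenotypic activity.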

A549-CANX-COX4 [2] = test: as above
Summary of the method: as §1

A549-GM130-SQSTM1 [3] = test: as above
Summary of the method: as §1

A549-TP53BP1-CLTA [4] = test: as above
Summary of the method: as §1

A549-TUBA1B-RELA [5] = test: as above
Summary of the method: as §1

A549-ACTB-RAB5A [6] = test: phenotypically active (imaging signature differs from DMSO and reproducible) at any of 0.3-9 uM (binary (1 = active, 0 = inactive)); higher = active
Summary of the method: as §1

A549-CANX-COX4 [7] = test: as above
Summary of the method: as §1

A549-GM130-SQSTM1 [8] = test: as above
Summary of the method: as §1

A549-TP53BP1-CLTA [9] = test: as above
Summary of the method: as §1

A549-TUBA1B-RELA [10] = test: as above
Summary of the method: as §1

HepG2-ACTB-RAB5A = test: as above
Summary of the method: as §1

HepG2-CANX-COX4 = test: as above
Summary of the method: as §1

HepG2-GM130-SQSTM1 = test: as above
Summary of the method: as §1

HepG2-TP53BP1-CLTA = test: as above
Summary of the method: as §1

HepG2-TUBA1B-RELA = test: as above
Summary of the method: as §1

WPMY1-ACTB-RAB5A = test: as above
Summary of the method: as §1

WPMY1-CANX-COX4 = test: as above
Summary of the method: as §1

WPMY1-GM130-SQSTM1 = test: as above
Summary of the method: as §1

WPMY1-TP53BP1-CLTA = test: as above
Summary of the method: as §1

WPMY1-TUBA1B-RELA = test: as above
Summary of the method: as §1

CCOC(=O)Nc1cc(-c2ccc(C)c(NS(C)(=O)=O)c2)nn2c(C)nnc12 [Bromosporine]
active: phenotypically active (A549-ACTB-RAB5A [6]) 1 | phenotypically active (A549-CANX-COX4 [7]) 1 | phenotypically active (A549-GM130-SQSTM1 [8]) 1 | phenotypically active (A549-TP53BP1-CLTA [9]) 1 | phenotypically active (A549-TUBA1B-RELA [10]) 1 | phenotypically active (HepG2-ACTB-RAB5A) 1 | phenotypically active (HepG2-CANX-COX4) 1 | phenotypically active (HepG2-GM130-SQSTM1) 1 | phenotypically active (HepG2-TP53BP1-CLTA) 1 | phenotypically active (HepG2-TUBA1B-RELA) 1 | phenotypically active (WPMY1-ACTB-RAB5A) 1 | phenotypically active (WPMY1-CANX-COX4) 1 | phenotypically active (WPMY1-GM130-SQSTM1) 1 | phenotypically active (WPMY1-TP53BP1-CLTA) 1 | phenotypically active (WPMY1-TUBA1B-RELA) 1
≤ 0.3 µM: lowest phenotypically active concentration (A549-ACTB-RAB5A [1])
1 µM: lowest phenotypically active concentration (A549-CANX-COX4 [2]) | lowest phenotypically active concentration (A549-GM130-SQSTM1 [3]) | lowest phenotypically active concentration (A549-TP53BP1-CLTA [4]) | lowest phenotypically active concentration (A549-TUBA1B-RELA [5])

CCCC1(CCC)CCC2(CCN(CCCN(CC)CC)C2)CC1 [Atiprimod dihydrochloride]
1 µM: lowest phenotypically active concentration (A549-TP53BP1-CLTA [4])
active: phenotypically active (A549-ACTB-RAB5A [6]) 1 | phenotypically active (A549-CANX-COX4 [7]) 1 | phenotypically active (A549-GM130-SQSTM1 [8]) 1 | phenotypically active (A549-TP53BP1-CLTA [9]) 1 | phenotypically active (A549-TUBA1B-RELA [10]) 1 | phenotypically active (HepG2-ACTB-RAB5A) 1 | phenotypically active (HepG2-CANX-COX4) 1 | phenotypically active (HepG2-GM130-SQSTM1) 1 | phenotypically active (HepG2-TP53BP1-CLTA) 1 | phenotypically active (HepG2-TUBA1B-RELA) 1 | phenotypically active (WPMY1-ACTB-RAB5A) 1 | phenotypically active (WPMY1-CANX-COX4) 1 | phenotypically active (WPMY1-GM130-SQSTM1) 1 | phenotypically active (WPMY1-TP53BP1-CLTA) 1 | phenotypically active (WPMY1-TUBA1B-RELA) 1
3 µM: lowest phenotypically active concentration (A549-CANX-COX4 [2])
≤ 0.3 µM: lowest phenotypically active concentration (A549-ACTB-RAB5A [1]) | lowest phenotypically active concentration (A549-GM130-SQSTM1 [3]) | lowest phenotypically active concentration (A549-TUBA1B-RELA [5])
